Data from paper PMC9911399, “Two distinct binding modes provide the RNA-binding protein RbFox with extraordinary sequence specificity”.
Residue numbers refer to the chain shown, from its start. Over roughly 16,000 sequences, “ka relative to ugcaugu” has its median near 0.0091; the highest 2% begin near 0.032. Shown is part of a subset that was picked to be rich in the highest values.

T1: RBFOX1 RRM (Homo sapiens, UniProt Q9NWB1 109-208)
T1 sequence: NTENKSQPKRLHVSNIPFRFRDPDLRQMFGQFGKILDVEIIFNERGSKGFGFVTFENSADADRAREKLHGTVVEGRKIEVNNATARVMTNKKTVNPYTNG

B1: AGCCGGG (DNA:RNA)
RNA: GGGAGACCGGAAUUCAGAUUGUCCAGCCGGGUUAAAUCCCGUCGUAGCCACCA
DNA 1: CAATCTGAATTCCGGTCTCCC
DNA 2: TGGTGGCTACGACGGGATT
B2: GUUCCGG (DNA:RNA)
RNA: B1 RNA with A25G, G26U, C27U, G29C
DNA 1: CAATCTGAATTCCGGTCTCCC
DNA 2: TGGTGGCTACGACGGGATT
B3: UUCCAAA (DNA:RNA)
RNA: B1 RNA with A25U, G26U, G29A, G30A, G31A
DNA 1: CAATCTGAATTCCGGTCTCCC
DNA 2: TGGTGGCTACGACGGGATT
B4: GACAUUG (DNA:RNA)
RNA: B1 RNA with A25G, G26A, C28A, G29U, G30U
DNA 1: CAATCTGAATTCCGGTCTCCC
DNA 2: TGGTGGCTACGACGGGATT
B5: GCUAGUA (DNA:RNA)
RNA: B1 RNA with A25G, G26C, C27U, C28A, G30U, G31A
DNA 1: CAATCTGAATTCCGGTCTCCC
DNA 2: TGGTGGCTACGACGGGATT
B6: GCAAACC (DNA:RNA)
RNA: GGGAGACCGGAAUUCAGAUUGUCCGCAAACCUUAAAUCCCGUCGUAGCCACCA
DNA 1: CAATCTGAATTCCGGTCTCCC
DNA 2: TGGTGGCTACGACGGGATT
B7: GCGUGGG (DNA:RNA)
RNA: B1 RNA with A25G, G26C, C27G, C28U
DNA 1: CAATCTGAATTCCGGTCTCCC
DNA 2: TGGTGGCTACGACGGGATT
B8: AGAAUCG (DNA:RNA)
RNA: B1 RNA with C27A, C28A, G29U, G30C
DNA 1: CAATCTGAATTCCGGTCTCCC
DNA 2: TGGTGGCTACGACGGGATT
B9: AAGCGGU (DNA:RNA)
RNA: B1 RNA with G26A, C27G, G31U
DNA 1: CAATCTGAATTCCGGTCTCCC
DNA 2: TGGTGGCTACGACGGGATT

The binders below were run against T1, RBFOX1 RRM (assay: EMSA; HiTS-Eq, 1 nM pool, 10 min; buffer printed only for the single-RNA assays: 10 mM Tris pH 7.5, 150 mM NaCl, 3.4 mM EDTA, 0.001% NP-40, 30 C). Conditions: tags: His6 N-terminal (pET28a); label: 5' 32P.
Method in brief: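 Relative association constants, normalised to the cognate motif, were derived by comparing read counts of each RNA species with those of the control reaction. The RNA sequenced was the free fraction, separated by 8% native PAGE after a 10 min equilibration in 50 µL of 1 nM 5′-radiolabelled RNA (7 randomized nucleotides) with increasing concentrations of purified wild-type or mutant RbFox RRM.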
B1 was tested, and the binding signal was 0.0115 KA relative to UGCAUGU.
With B2 the binding signal was 0.0142 KA relative to UGCAUGU.
For B3, the binding signal was 0.00275 KA relative to UGCAUGU.
With B4 the binding signal was 0.0146 KA relative to UGCAUGU.
In the case of B5, the binding signal is reported as 0.0137 KA relative to UGCAUGU.
In the case of B6, the binding signal is reported as 0.00398 KA relative to UGCAUGU.
In the case of B7, the binding signal is reported as 0.0174 KA relative to UGCAUGU.
For B8, the binding signal was 0.00981 KA relative to UGCAUGU.
With B9 the binding signal was 0.00838 KA relative to UGCAUGU.
